# Experimental data: PubChem BioAssay AID624429 (Broad Institute, 2012)
# Potency and affinity values are given separately. Activity calls are given as the source filed them.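 Rule for the calls: active = viability loss with a fitted half-maximal dose at or below twice the top valid dose, in every repeat test; inconclusive = repeat tests disagree, or a flat partial loss, or a poor fit; inactive = all tests inactive, including signal rising instead of falling.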
# Assay: cytotoxicity in melanoma parental cells – cell-based, CellTiter-Glo, dry powder, set 6, MITF inhibitor project, dose response (AID 624429)
# Conditions: SK-MEL-5 viability, ATP luminescence (CellTiter-Glo), 24 h; series mostly up to 35 µM
smiles,measurement,value
NC1=C(NS(=O)(=O)c2ccc(Br)s2)C(=O)c2ccccc2C1=O,outcome,inactive
